# CHT PAM = allosterically activates the human high affinity choline transporter. 310,000 compounds, 0.49% hits. B-score at 10 µM. Q9GZV3. CHT-expressing cells, membrane potential dye, choline EC20; stronger effect = higher value; LV-AA mutant CHT in HEK293 cells;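 active means initial fluorescence not abnormally high and integrated response B-score, plate-corrected, over 3 SD above library mean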
# Target sequence (Q9GZV3 whole entry, looked up): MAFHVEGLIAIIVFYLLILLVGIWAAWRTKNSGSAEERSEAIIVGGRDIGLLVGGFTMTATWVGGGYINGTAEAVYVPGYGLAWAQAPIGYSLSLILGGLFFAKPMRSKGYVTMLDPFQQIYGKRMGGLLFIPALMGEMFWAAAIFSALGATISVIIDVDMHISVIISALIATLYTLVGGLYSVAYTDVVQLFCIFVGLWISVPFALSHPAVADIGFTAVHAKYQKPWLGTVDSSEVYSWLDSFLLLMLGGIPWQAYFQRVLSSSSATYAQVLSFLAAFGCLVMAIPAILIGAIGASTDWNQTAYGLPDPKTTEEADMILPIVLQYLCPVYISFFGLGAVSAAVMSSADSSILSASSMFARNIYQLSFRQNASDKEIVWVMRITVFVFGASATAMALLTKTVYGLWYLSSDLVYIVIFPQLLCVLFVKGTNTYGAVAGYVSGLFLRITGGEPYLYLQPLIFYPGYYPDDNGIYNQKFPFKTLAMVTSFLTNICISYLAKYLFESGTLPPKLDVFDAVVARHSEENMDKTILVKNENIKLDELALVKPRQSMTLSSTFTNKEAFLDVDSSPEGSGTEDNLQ
# ANO1 activ = mouse TMEM16A channel activation, primary screen. 340,000 compounds, 0.3% hits. HEK293 TMEM16A/YFP-H148Q/I152L, iodide quench fluorescence; stronger effect = lower value. B-score at 10 µM. Q8BHY3;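 active means fluorescence-ratio B-score plate-corrected deviation score at least 3 library SD below zero, with starting fluorescence score within 5 deviations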;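 further: channel opened by trigger with iodide after compound preincubation; score built on the fluorescence ratio of max minus min over baseline; more negative score means more quench and so TMEM16A activation or potentiation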
# TMEM16A inh = inhibitors of mouse TMEM16A calcium-activated chloride channel. Q8BHY3. HEK293 TMEM16A/YFP iodide influx fluorescence, ionomycin. normalized B-score (activity score, 25-100; higher = stronger inhibition) at 10 µM. 310,000 compounds, 1.2% hits. AID 588511;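 active means ratio plate-corrected score three or more library SD toward inhibition, starting fluorescence score within five deviations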;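 further: score derived from kinetic fluorescence span divided by baseline fluorescence per well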
# CHT block = inhibitors of human choline transporter CHT | Q9GZV3 | 310,000 compounds, 0.86% hits | CHT-expressing cells, membrane potential dye, choline response; stronger effect = lower value | B-score at 10 µM;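 active means B-score over 3 SD under the library average, and starting fluorescence ratio not unusually high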;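 further: choline stimulus applied at its EC90 after an EC20 pre-addition; B-score computed on integrated fluorescence ratio after choline addition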
# CHT inh conf = human CHT inhibition, confirmatory screen; shares compounds with CHT block; CHT-expressing cells, choline membrane potential dye; LV-to-AA substituted CHT, HEK293 cells; CHT activity remaining % of control (stronger effect = lower value), % at 10 µM; 2,400 compounds, 70% hits; AID 493221;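 active means choline transporter activity left, mean of duplicates at 10 µM, below buffer-only control mean minus 3 SD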;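 further: depolarization triggered by choline at its EC90 following an EC20 pre-addition; 0% = hemicholinium-3 full block and 100% = buffer-only control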
# HEK293 MPD ctr = counter-screen for CHT inhibitors: effect in parental HEK293 cells | membrane potential ratio readout (active if shifted either direction beyond buffer ±3SD; no single direction) at 10 µM | shares compounds with CHT block | AID 493222 | 2,400 compounds, 4% hits | membrane potential dye, choline response; active = decrease or increase beyond buffer ±3SD;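 further: parental cells lack the transporter so any hit is non-specific; ratio is peak minus trough fluorescence over baseline after EC90 choline challenge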
# Numbers without * were called inactive; i = inactive; · = no result shown. Hits are enriched below; roughly 2.4% of the tested compounds scored in any of these assays.
SMILES,CHT PAM,ANO1 activ,TMEM16A inh,CHT block,CHT inh conf,HEK293 MPD ctr
CCc1cc([N+](=O)[O-])cc(CC)c1N,i,i,i,-5.9*,40%*,i
Cn1c(CCNC(=O)c2cccs2)n[nH]c1=S,i,i,i,-6.8*,i,i
Cc1ccc2c(c1)c(CC(=O)Nc1ccc(C)c(F)c1)c(C(=O)O)n2C,i,i,i,-5.4*,63%*,i
Oc1ccc(-c2n[nH]c(C(F)(F)F)c2-c2ccccc2)c(O)c1,i,i,100*,-5.2*,62%*,i
CSc1ccc(S(=O)(=O)N2CCC(C(=O)N3CCc4ccccc4C3)CC2)cc1,i,i,i,-14*,59%*,i
CN(C)CCn1c(=S)[nH]c2ccccc2c1=O,i,i,i,-7.9*,28%*,i
O=C(COC(=O)c1ccco1)NC(c1ccccc1)c1ccccc1,i,i,i,-14*,i,i
Cc1ccnc(NS(=O)(=O)c2ccc(NC(=O)c3ccc(Cl)cc3[N+](=O)[O-])cc2)n1,i,i,i,-5.5*,51%*,i
O=C(CN1CCN(c2ccc(O)cc2)CC1)NCC(=O)Nc1ccc(F)c(F)c1F,·,i,·,·,·,·
COc1ccccc1C(=O)NC(=S)NNC(=O)c1sc2ccccc2c1Cl,i,-7.8*,100*,-7*,58%*,i
CC(=O)Nc1ccc(Nc2cc(C)c3ccccc3n2)cc1,i,i,i,-6.4*,46%*,i
O=C(c1cc(COc2ccc(F)cc2Cl)on1)N1CCC(c2ccncc2)CC1,i,i,25*,-6.5*,56%*,i
CSc1nc(NCC(C)C)c2c3c(sc2n1)CN(C)CC3,i,i,i,i,·,·
CCOc1ccc(S(=O)(=O)N2CCN(C(=S)NCc3ccco3)CC2)cc1,i,i,i,i,·,·
Cn1c(-c2sccc2OCc2ccc(Cl)cc2Cl)n[nH]c1=S,i,i,i,-5.6*,i,i
Cc1cccc(-c2ccc(C=Nc3c(C)n(C)n(-c4ccccc4)c3=O)o2)c1,i,i,i,i,·,·
CCOc1ccc2nc(Cl)c(CN(C(C)=O)C3CCCCC3)cc2c1,i,i,i,-5.5*,i,i
CC1CCC(NC(=O)CCn2ccc3cc(S(=O)(=O)N4CCCC4)ccc32)CC1 (stereo not given),i,i,i,-6.3*,39%*,i
Cc1ccc(CSc2nnc(-c3ccc(NS(=O)(=O)c4ccccc4)cc3)o2)cc1,i,i,i,i,·,·
Cc1noc(C)c1COC(=O)C1CCN(C(=O)c2ccc(Cl)cc2)CC1,i,i,i,i,·,·
Cc1nn(-c2nnc(NCc3ccccc3)nn2)c(C)c1Br,i,i,i,-5.3*,i,i
Cc1cc(=O)[nH]c(-c2ccc(C(F)(F)F)cc2)n1,i,i,i,i,·,·
COc1cc(S(=O)(=O)Nc2ccc(C)cc2)ccc1N=Cc1c(C)[nH]n(-c2ccc(C)cc2)c1=O,i,i,i,i,·,·
C=CCn1c(SCC(=O)NCc2ccco2)nnc1C1CCCCC1,i,i,i,i,·,·
Cc1noc(C)c1S(=O)(=O)Nc1ccccc1Oc1ccccc1,i,i,i,-13*,i,i
CCc1nnc(NS(=O)(=O)c2ccc(NC(=O)c3ccc(Br)cc3)cc2)s1,i,i,i,-6.7*,36%*,i
O=C(CSc1nn(-c2ccc(F)cc2)c(=S)s1)NCC1CCCO1 (stereo not given),i,i,i,-5.4*,i,i
CCn1cc(C(=O)N2CCCCC2)c(=O)c2cc(S(=O)(=O)N3CCC(C)CC3)ccc21,i,i,i,-6.2*,34%*,i
COc1cccc(N2CCN(c3ccc4nnc(CCC(=O)Nc5cccc(C(C)=O)c5)n4n3)CC2)c1,i,i,i,i,·,·

# Assay outcomes (PubChem BioAssay)
